In PubChem BioAssay (NCI):
This is part of a sample that, as a whole, favours compounds with a hit. Of some 83,000 tested, about 20% had one in any assay.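 48-hour exposure, single concentration, 96-well plates; percent growth endpoint where 0 means no net growth. Active: below 10.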 Values without a mark were called inactive. Activity calls are given as the source filed them.

tested on: LOX IMVI melanoma; assay: NCI-60 one-dose screen, 48 h (100 = growth as untreated, 0 = no growth, -100 = all killed); settings: 10 µM

SMILES	growth
O=C(O)c1ccccc1NCc1ccco1	93.5%
C/C(=C\c1cc(Cl)ccc1OCC(=O)O)[N+](=O)[O-]	88.6%
CSC[C@H](NC(=O)COc1cccc2cnccc12)C(=O)NC(Cc1ccccc1)C(O)C(=O)N1CSC[C@H]1C(=O)NC(C)(C)C (stereo partly specified)	102%
COC1=CC(=O)c2nc(Cl)ccc2C1=O	-95.7% (active)
CCOC(=O)CCCC(=O)OCC	98.9%
N#Cc1ccc(NC(=O)Nc2cccc(C#N)c2)cc1	91.6%
CC(C)=C(NC(=O)c1ccccc1)C(=O)O	101%
Cc1cc2nc(CC(=O)c3cccc([N+](=O)[O-])c3)c(=O)[nH]c2cc1C	72.8%
COc1cc(C(=O)N/N=C/c2cccc([N+](=O)[O-])c2)cc(OC)c1OC	50.2%
CN(C)C(C)(C)CC(C)(C)C	100%
O=c1cc(-c2ccccc2)[nH]c2c1CCCC2	37.4%
CC1(c2ccccc2)NC(=O)NC1=O (stereo unspecified)	109%
CCCNC(=O)c1ccc(S(N)(=O)=O)cc1	98.9%
COC(=O)c1[nH]c(=O)c(C#N)c(C(=O)OC)c1C(=O)c1ccccc1	89.9%
O=C(O)[C@@H]1[C@H]2C[C@H]3c4[nH]c5ccccc5c4CCN3C[C@@H]2CC[C@@H]1O	103%
CCCCOC(OCCCC)c1ccccc1	92.7%
CC1(O)OC(COc2ccc(Cl)cc2)COC1O (stereo unspecified)	98.9%
CNc1nc(NC)c2cn[nH]c2n1	98.3%
CC(C)=NNc1ccc([N+](=O)[O-])cc1[N+](=O)[O-]	77.6%
CC(=O)CC(=O)N(C)C	94.1%

SMILES	growth
Nc1ccc(N=Nc2ccc(S(=O)(=O)O)cc2)c2ccccc12	100%
COc1cc(OC)c2ccc(=O)oc2c1	96.6%
c1ccc(Sc2ccccc2)cc1	104%
Cc1ccc(/C=C2\SC(=S)N(c3ccc(F)cc3)C2=O)o1	68.8%
COc1ccc2c(NCCCCCCCCNc3c4ccccc4nc4cc(OC)ccc34)c3ccccc3nc2c1	-98.6% (active)
O=C(NCCNC(=O)c1ccc(Cl)cc1Cl)c1ccc(Cl)cc1Cl	94.9%
CC1C(=O)c2ccccc2CC1C(=O)O (stereo unspecified)	92.4%
Cc1nc2ccccc2c2nnc(SCC(=O)N(Cc3ccccc3)c3ccccc3)n12	91.6%
CCCCC(O)c1ccccc1 (stereo unspecified)	96.4%
O=S(=O)(O)c1ccc(O)c2ccccc12	92.7%
O=C1Cc2ccccc2C(=O)O1	102%
Nc1nc(OCc2ccccc2)c2[nH]cnc2n1	83.1%
Cc1c(C(=O)O)c(=O)n(-c2ccccc2)n1C	99.5%
COc1cc(/C=C/C(=O)c2ccccc2)cc(OC)c1OC	2.98% (active)
O=[N+]([O-])c1ccc(-c2noc(-c3cccs3)n2)cc1	86%
CC(=O)OCC1OC(OC2=C(CC=C(C)C)C(=O)c3ccccc3C2=O)C(OC(C)=O)C(OC(C)=O)C1OC(C)=O (stereo unspecified)	6.88% (active)
CCCCC/C=N/Nc1nc(C)cc(=O)[nH]1	94.3%
[O-][N+](=Nc1cccc(Cl)c1)c1cccc(Cl)c1	97.4%
COc1ccc(-c2cc3c(nn2)-c2ccccc2C3=O)cc1	43.3%

tested on: SK-MEL-28 melanoma; assay: as above; settings: 10 µM

SMILES	growth
O=C(O)c1ccccc1NCc1ccco1	111%
C/C(=C\c1cc(Cl)ccc1OCC(=O)O)[N+](=O)[O-]	118%
COC1=CC(=O)c2nc(Cl)ccc2C1=O	111%
CCOC(=O)CCCC(=O)OCC	109%
N#Cc1ccc(NC(=O)Nc2cccc(C#N)c2)cc1	108%
CC(C)=C(NC(=O)c1ccccc1)C(=O)O	108%
Cc1cc2nc(CC(=O)c3cccc([N+](=O)[O-])c3)c(=O)[nH]c2cc1C	97.7%
COc1cc(C(=O)N/N=C/c2cccc([N+](=O)[O-])c2)cc(OC)c1OC	62.1%
CN(C)C(C)(C)CC(C)(C)C	109%
O=c1cc(-c2ccccc2)[nH]c2c1CCCC2	52.1%
CC1(c2ccccc2)NC(=O)NC1=O (stereo unspecified)	113%
CCCNC(=O)c1ccc(S(N)(=O)=O)cc1	97.8%
COC(=O)c1[nH]c(=O)c(C#N)c(C(=O)OC)c1C(=O)c1ccccc1	101%
O=C(O)[C@@H]1[C@H]2C[C@H]3c4[nH]c5ccccc5c4CCN3C[C@@H]2CC[C@@H]1O	120%
CCCCOC(OCCCC)c1ccccc1	107%
CC1(O)OC(COc2ccc(Cl)cc2)COC1O (stereo unspecified)	107%
CNc1nc(NC)c2cn[nH]c2n1	115%
CC(C)=NNc1ccc([N+](=O)[O-])cc1[N+](=O)[O-]	111%
CC(=O)CC(=O)N(C)C	105%

SMILES	growth
Nc1ccc(N=Nc2ccc(S(=O)(=O)O)cc2)c2ccccc12	103%
COc1cc(OC)c2ccc(=O)oc2c1	115%
c1ccc(Sc2ccccc2)cc1	107%
Cc1ccc(/C=C2\SC(=S)N(c3ccc(F)cc3)C2=O)o1	100%
COc1ccc2c(NCCCCCCCCNc3c4ccccc4nc4cc(OC)ccc34)c3ccccc3nc2c1	-100% (active)
O=C(NCCNC(=O)c1ccc(Cl)cc1Cl)c1ccc(Cl)cc1Cl	104%
CC1C(=O)c2ccccc2CC1C(=O)O (stereo unspecified)	114%
Cc1nc2ccccc2c2nnc(SCC(=O)N(Cc3ccccc3)c3ccccc3)n12	109%
CCCCC(O)c1ccccc1 (stereo unspecified)	119%
O=S(=O)(O)c1ccc(O)c2ccccc12	109%
O=C1Cc2ccccc2C(=O)O1	106%
Cc1c(C(=O)O)c(=O)n(-c2ccccc2)n1C	122%
COc1cc(/C=C/C(=O)c2ccccc2)cc(OC)c1OC	82.3%
O=[N+]([O-])c1ccc(-c2noc(-c3cccs3)n2)cc1	99.5%
CC(=O)OCC1OC(OC2=C(CC=C(C)C)C(=O)c3ccccc3C2=O)C(OC(C)=O)C(OC(C)=O)C1OC(C)=O (stereo unspecified)	30.3%
CCCCC/C=N/Nc1nc(C)cc(=O)[nH]1	102%
[O-][N+](=Nc1cccc(Cl)c1)c1cccc(Cl)c1	113%
COc1ccc(-c2cc3c(nn2)-c2ccccc2C3=O)cc1	-49.3% (active)
